Bioassay records: PubChem, National Center for Advancing Translational Sciences (NCATS)
Only some compounds are listed: those with a hit (about 2.5% of all), similar ones and a draw of the others.
FLuc inh: inhibitors of firefly luciferase. Potency, µM (titrated, usually from 57.1 µM), for the others: top-dose activity change, negative = inhibition, actives largely listed as inhibitors. P08659. 2.2% of 72,000 active. purified firefly luciferase, luminescence, 8 min; active = well fitted inhibition curve with a large enough effect; note: nearly all actives have a fitted effect of over 40% in size
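Substrate buffer containing 10 uM ATP (pH 7.2 imidazole, Mg2+, KCl, detergent, BSA) is dispensed, compound pinned in, then luciferase/luciferin detector mix added. After 8 min at ambient temperature, light output is measured.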
PK Bst: modulators of Bacillus stearothermophilus pyruvate kinase; Potency, µM; 1.2% of 51,000 active; purified pyruvate kinase, luminescence ATP production; ribose 5-phosphate activator present at AC10; in the data active = potency below about 11 µM;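 the screen sought inhibitors and activators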;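 note: scaled between full activation by ribose 5 phosphate and full inhibition by luteolin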
* marks the source's active call; other numbers are inactive results; . = not tested or not shown; ! = repeats disagree; [ ] = remark or other dose. Unless noted, % is set by controls: 0 for no effect and ±100 for the full control effect; potency is the fitted concentration of half-maximal effect.

SMILES	FLuc inh	PK Bst
N[C@@H](Cc1cc(O)c(O)cc1O)C(=O)O	-4%	.
C/C=C1\C[C@H](C)[C@](O)(CO)C(=O)OCC2=CCN3CC[C@@H](OC1=O)[C@@H]23	1%[11.4 µM]	.
CCCCCCCCCCCCCC(=O)O[C@H]1[C@@H](C)[C@@]2(O)[C@@H](C=C(CO)C[C@]3(O)C(=O)C(C)=C[C@@H]23)C2C(C)(C)[C@]21OC(C)=O (stereo not given in full)	-4%	.
CC[C@H](CO)NC(=O)[C@@H]1C=C2c3cccc4[nH]cc(c34)C[C@@H]2N(C)C1	1%	.
C[C@]12CC[C@H](O)C[C@@H]1CC[C@H]1[C@H]2CC[C@]2(C)[C@H](C(=O)CO)CC[C@@H]12	-7%	.
NC(=O)c1ccc(C(=O)Nc2ccc([As](=O)(O)O)cc2)cc1	-1%[11.4 µM]	.
C=CCN1CC[C@@]23CCCC[C@@H]2[C@@H]1Cc1ccc(O)cc13	0%	.
NNCc1cccc(O)c1	32µM*	.
CC(=O)[C@@H]1CC[C@@H]2[C@H]3CC[C@H]4C[C@@H](O)CC[C@]4(C)[C@@H]3C(=O)C[C@]21C	1%	.
CCCCCn1c(N)c(C(=O)NCCN2CCOCC2)c2nc3ccccc3nc21	-9%	>57
Oc1ccc2c3c1O[C@@H]1c4[nH]c5c(c4C[C@@]4(O)[C@@H](C2)N(CC2CC2)CC[C@]314)C[C@]1(O)[C@@H]2Cc3ccc(O)c4c3[C@@]1(CCN2CC1CC1)[C@H]5O4	0%	.
Cc1ccc(C(=O)Nc2nc3ccccc3n2CCN2CCCC2)cc1	13µM*	.
CC1(C)CN=C(Nc2nc3ccccc3s2)S1	16µM*	.
O=C(c1cc2ccccc2oc1=O)N1CCC2(CC1)OCCO2	5%	>57
N#C/C(=C\c1ccc(O)c(O)c1)C(N)=S	25µM*!	.
CN1C[C@@H](CNC(=O)OCc2ccccc2)C[C@H]2c3cccc4c3c(cn4C)C[C@@H]21	-1%	.
O=C(O)c1cc[c]([Hg][Cl])cc1	16µM*	.
O=C1C[C@@H]2OCC=C3CN4CC[C@]56c7ccccc7N1[C@H]5[C@@H]2[C@H]3C[C@@H]46	2%[11.4 µM]	.
N#CC(C#N)=Cc1cc(O)c(O)c(O)c1	-4%	.
Cn1cnc2cc(NC(=O)c3ccc(Cl)cc3)ccc21	13µM*	.
CCOc1ccc(-c2cc(C(=O)N3CCC4(CC3)OCCO4)c3ccccc3n2)cc1	0.63µM*	0.71*
